Data reported in PubChem BioAssay (Tox21).
Results filed as inconclusive are left out. Entries that show only a call come without a potency. The source made the active and inactive calls. Unless noted, calls come from the whole dose curve; as a rule, active = well fitted curve in the direction sought with a large enough effect in the repeat runs; inconclusive = weak or mixed curves; inactive = no such curve, though single readings can be large; an effect the other way counts as inactive or inconclusive.

What was measured:
[1] = qHTS assay to identify aromatase inhibitors - cell viability counter screen (AID 743084);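 note: cells stimulated with testosterone during compound exposure; nearly all actives have a fitted effect of over 55% in size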
[2] = biological target: Aryl hydrocarbon receptor (Homo sapiens) (UniProt P35869); assay: qHTS assay to identify small molecule that activate the aryl hydrocarbon receptor (AhR) signaling pathway (AID 743085); note: nearly all actives have a fitted effect of over 15% in size; note: potency is the fitted concentration of half-maximal effect;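 for activation: HG2L7.5c1 human HepG2 liver cells with stably integrated DRE-driven firefly reporter; series mostly up to about 70 µM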
Summary of the method: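 Luminescence read-out: ONE-Glo reagent, 30 min at room temperature, in HG2L7.5c1 HepG2 reporter cells treated 24 h at 37C. Viability was measured beforehand by CellTiter-Fluor fluorescence after 30 min at 37C.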

[3] = qHTS assay to identify small molecule that activate the aryl hydrocarbon receptor (AhR) signaling pathway - cell viability counter screen (AID 743086);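 note: HepG2 liver cells carrying the AhR DRE luciferase reporter; series mostly up to about 70 µM; nearly all actives have a fitted effect of over 45% in size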
Summary of the method: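 Cytotoxicity counter screen: CellTiter-Fluor signal (30 min, 37 C) in 4000 HepG2 cells/well carrying the DRE-luciferase reporter, following 24 h compound exposure at 37 C.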

[4] = biological target: Peroxisome proliferator-activated receptor gamma (Homo sapiens) (UniProt P37231); assay: qHTS assay to identify small molecule agonists of the peroxisome proliferator-activated receptor gamma (PPARg) signaling pathway (AID 743094; active = well fitted activation curve with a large enough effect in the signal ratio in the repeat runs, not every such curve was filed as active; the % refers to the signal ratio)
Summary of the method: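 Agonist activity was taken from a beta-lactamase reporter (FRET substrate, 1 h at room temperature) in HEK293H cells carrying a PPARg UAS-bla construct. Compounds in DMSO were incubated 17 h at 37C after a 5 h cell pre-incubation.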

[5] = qHTS assay to identify small molecule antagonists of the peroxisome proliferator-activated receptor gamma (PPARg) signaling pathway - cell viability counter screen (AID 743194); note: nearly all actives have a fitted effect of over 55% in size
Summary of the method: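 Viability was measured as CellTiter-Glo luminescence in GeneBLAzer PPARg UAS-bla HEK293H cells. These cells had been exposed 17 h at 37 C to compounds together with rosiglitazone at 50 nM final, with the beta-lactamase readout taken in the same wells.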

[6] = qHTS assay for small molecule agonists of the antioxidant response element (ARE) signaling pathway (AID 743202; active = well fitted activation curve with a large enough effect in the signal ratio in the repeat runs, not every such curve was filed as active; the % refers to the signal ratio)
Summary of the method: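 After 16 hours of compound treatment at 37 C, HepG2 cells with a stably integrated ARE-driven beta-lactamase reporter were loaded 2 hours at room temperature with LiveBLAzer B/G FRET substrate and fluorescence intensity measured.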

[7] = qHTS assay for small molecule agonists of the antioxidant response element (ARE) signaling pathway - cell viability counter screen (AID 743203; calls by dose curve; note: nearly all actives have a fitted effect of over 55% in size)
Summary of the method: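 Viability counter screen: CellTiter-Glo luminescence, read after 30 min at room temperature, in ARE-bla HepG2 wells. Compound exposure lasted 16 h at 37C/5% CO2, following a 5 h pre-incubation of the cells after plating.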

[8] = qHTS assay for small molecule activators of the heat shock response signaling pathway - cell viability counter screen (AID 743209); note: nearly all actives have a fitted effect of over 50% in size
Summary of the method: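 Cytotoxicity counter screen run in the same wells as the heat-shock bla reporter assay: HeLa HSE-bla cells, 5 h compound exposure at 37 C, viability read by CellTiter-Glo luminescence.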

[9] = qHTS assay for small molecule activators of the heat shock response signaling pathway (AID 743210; active = well fitted activation curve with a large enough effect in the signal ratio in the repeat runs, with a control signal flat, not every such curve was filed as active; the % refers to the signal ratio; note: series mostly up to about 63 µM)
Summary of the method: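 Compound exposure lasted 5 h at 37 C in HeLa cells carrying a heat-shock-element-driven beta-lactamase reporter. Read-out: fluorescence intensity after 2.5 h room-temperature loading with LiveBLAzer B/G FRET substrate.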

[10] = qHTS assay to identify small molecule agonists of the peroxisome proliferator-activated receptor delta (PPARd) signaling pathway - cell viability counter screen (AID 743211); note: nearly all actives have a fitted effect of over 55% in size
Summary of the method: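 Read-out: CellTiter-Glo luminescence, 30 min RT, measured in the same wells as the beta-lactamase reporter. Cells: GeneBLAzer PPAR delta UAS-bla HEK293H, 3000 cells/well, compound exposure 17 h at 37C.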

[11] = biological target: Peroxisome proliferator-activated receptor delta (Homo sapiens) (UniProt Q03181); assay: qHTS assay to identify small molecule agonists of the peroxisome proliferator-activated receptor delta (PPARd) signaling pathway (AID 743212; calls by dose curve)
Summary of the method: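 Beta-lactamase reporter readout: a ratiometric FRET signal from the LiveBLAzer substrate after 2 h at room temperature. Compound exposure at 37 °C in PPARδ-bla HEK293H cells driven by an upstream activator sequence.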

[12] = qHTS assay to identify small molecule antagonists of the peroxisome proliferator-activated receptor delta (PPARd) signaling pathway - cell viability counter screen (AID 743213); note: nearly all actives have a fitted effect of over 50% in size
Summary of the method: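 HEK293H PPARd UAS-bla cells, 5 h pre-incubation, compound + L165041 300 nM final, 17 h 37 C; B/G FRET substrate 2 h RT; then CellTiter-Glo 30 min RT, luminescence.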

[13] = biological target: Bile acid receptor (Homo sapiens) (UniProt Q96RI1); assay: qHTS assay to identify small molecule antagonists of the farnesoid-X-receptor (FXR) signaling pathway (AID 743217; active = well fitted inhibition curve with a large enough effect in the signal ratio in the repeat runs, not every such curve was filed as active; the % refers to the signal ratio)
Summary of the method: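 Antagonist mode: chenodeoxycholic acid at 50 uM final stimulates a UAS-driven beta-lactamase reporter in HEK 293T FXR-bla cells during 16 h, 37C compound exposure. Read-out is FRET substrate fluorescence after 2 h at room temperature.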

[14] = qHTS assay to identify small molecule agonists of the farnesoid-X-receptor (FXR) signaling pathway - cell viability counter screen (AID 743218); note: nearly all actives have a fitted effect of over 45% in size
Summary of the method: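 Viability counter screen in the same wells: CellTiter-Glo luminescence, 30 min room-temperature incubation, measured after the beta-lactamase read. Cells were GeneBLAzer FXR-UAS-bla HEK 293T, compound-treated 16 h at 37C.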

[15] = biological target: Bile acid receptor (Homo sapiens) (UniProt Q96RI1); assay: qHTS assay to identify small molecule agonists of the farnesoid-X-receptor (FXR) signaling pathway (AID 743220; active = well fitted activation curve with a large enough effect in the signal ratio in the repeat runs, not every such curve was filed as active; the % refers to the signal ratio)
Summary of the method: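 FXR-UAS-bla HEK 293T cells carrying a UAS-driven beta-lactamase reporter were plated for 5 h at 37C/5% CO2, then exposed to DMSO-dissolved Tox21 10K compounds for 16 h at 37C. A LiveBLAzer B/G FRET substrate was loaded for 2 h at room temperature before fluorescence reading.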

[16] = qHTS assay to identify small molecule antagonists of the farnesoid-X-receptor (FXR) signaling pathway - cell viability counter screen (AID 743221; active = well fitted cell-killing curve with a large enough effect in the repeat runs, not every such curve was filed as active; note: nearly all actives have a fitted effect of over 50% in size)
Summary of the method: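 HEK 293T FXR-bla cells, 5 h pre-incubation; compound + CDCA 50 uM final, 16 h, 37 C; beta-lactamase FRET read first, then CellTiter-Glo luminescence, 30 min RT.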

[17] = biological target: Vitamin D3 receptor (Homo sapiens) (UniProt P11473); assay: qHTS assay to identify small molecule agonists of the vitamin D receptor (VDR) signaling pathway (AID 743222; calls by dose curve)
Summary of the method: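 Agonist mode, beta-lactamase reporter: fluorescence from LiveBLAzer B/G FRET substrate (2 h, room temperature) read after 16 h compound treatment at 37 C of VDR-bla cells, which were pre-incubated 4 h after seeding.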

[18] = biological target: Peroxisome proliferator-activated receptor gamma (Homo sapiens) (UniProt P37231); assay: qHTS assay to identify small molecule antagonists of the peroxisome proliferator-activated receptor gamma (PPARg) signaling pathway (AID 743191; calls by dose curve; note: series mostly up to about 63 µM; nearly all actives have a fitted effect of over 30% in size)
Summary of the method: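 Beta-lactamase reporter under UAS control in HEK293H PPARg-bla cells; compound treatment 17 h at 37C. Read-out: fluorescence intensity after 1 h room-temperature incubation with LiveBLAzer B/G FRET substrate.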

[19] = biological target: Peroxisome proliferator-activated receptor delta (Homo sapiens) (UniProt Q03181); assay: qHTS assay to identify small molecule antagonists of the peroxisome proliferator-activated receptor delta (PPARd) signaling pathway (AID 743215; active = well fitted inhibition curve with a large enough effect in the signal ratio in the repeat runs, not every such curve was filed as active; the % refers to the signal ratio;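 note: cells stimulated with agonist L165041 at 300 nM final during compound exposure; series mostly up to about 62 µM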)
Summary of the method: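 Agonist L165041 (300 nM final) added with compound to PPARd-bla HEK293H UAS-bla reporter cells; 17 h incubation at 37 C. Read-out: LiveBLAzer FRET substrate, 2 h at room temperature, fluorescence intensity.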

[20] = biological target: Vitamin D3 receptor (Homo sapiens) (UniProt P11473); assay: qHTS assay to identify small molecule antagonists of the vitamin D receptor (VDR) signaling pathway (AID 743223; active = well fitted inhibition curve with a large enough effect in the signal ratio in the repeat runs, not every such curve was filed as active; the % refers to the signal ratio)
Summary of the method: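 Beta-lactamase reporter read-out: FRET substrate fluorescence after 2 h at room temperature, following 16 h exposure of VDR-bla cells to test compound plus 3 nM (final) 1alpha,25-dihydroxyvitamin D3 agonist at 37C.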

Chain of Aryl hydrocarbon receptor (Homo sapiens) (P35869 whole entry, looked up): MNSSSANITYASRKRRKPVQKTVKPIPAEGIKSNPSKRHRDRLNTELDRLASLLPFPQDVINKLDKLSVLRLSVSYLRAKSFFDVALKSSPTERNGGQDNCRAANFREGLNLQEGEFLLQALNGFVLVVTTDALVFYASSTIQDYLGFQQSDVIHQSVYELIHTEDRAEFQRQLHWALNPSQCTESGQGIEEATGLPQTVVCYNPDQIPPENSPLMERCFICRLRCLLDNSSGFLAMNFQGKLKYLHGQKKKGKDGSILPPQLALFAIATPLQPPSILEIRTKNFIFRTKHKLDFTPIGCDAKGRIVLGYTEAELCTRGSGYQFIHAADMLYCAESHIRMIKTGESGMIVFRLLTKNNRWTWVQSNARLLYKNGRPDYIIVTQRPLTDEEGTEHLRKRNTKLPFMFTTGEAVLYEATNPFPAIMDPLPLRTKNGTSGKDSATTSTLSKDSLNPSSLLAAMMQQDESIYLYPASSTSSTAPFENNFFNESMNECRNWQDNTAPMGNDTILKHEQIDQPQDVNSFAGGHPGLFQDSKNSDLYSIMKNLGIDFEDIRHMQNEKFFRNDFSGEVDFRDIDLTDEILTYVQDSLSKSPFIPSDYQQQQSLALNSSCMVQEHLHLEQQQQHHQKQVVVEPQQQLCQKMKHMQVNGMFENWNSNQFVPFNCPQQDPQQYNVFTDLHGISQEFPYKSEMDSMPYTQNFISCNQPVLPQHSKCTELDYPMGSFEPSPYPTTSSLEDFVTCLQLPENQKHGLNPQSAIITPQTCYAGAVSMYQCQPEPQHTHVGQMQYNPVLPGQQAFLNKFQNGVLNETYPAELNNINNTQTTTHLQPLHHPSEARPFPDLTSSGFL
Chain of Peroxisome proliferator-activated receptor gamma (Homo sapiens) (P37231 whole entry, looked up): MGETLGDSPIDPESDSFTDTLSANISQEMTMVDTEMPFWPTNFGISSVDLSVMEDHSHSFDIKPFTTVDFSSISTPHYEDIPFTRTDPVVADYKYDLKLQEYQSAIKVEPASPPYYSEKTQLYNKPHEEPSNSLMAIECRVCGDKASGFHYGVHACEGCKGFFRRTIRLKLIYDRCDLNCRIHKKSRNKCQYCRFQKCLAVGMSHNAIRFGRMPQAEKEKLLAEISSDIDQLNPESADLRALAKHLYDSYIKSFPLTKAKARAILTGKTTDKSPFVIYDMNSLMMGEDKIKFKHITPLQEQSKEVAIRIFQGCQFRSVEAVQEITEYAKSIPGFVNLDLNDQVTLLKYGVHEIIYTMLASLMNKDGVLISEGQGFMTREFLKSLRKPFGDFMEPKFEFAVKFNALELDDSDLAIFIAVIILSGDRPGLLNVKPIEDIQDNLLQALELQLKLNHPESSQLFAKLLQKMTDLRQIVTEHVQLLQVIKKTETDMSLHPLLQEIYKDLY
Chain of Peroxisome proliferator-activated receptor delta (Homo sapiens) (Q03181 whole entry, looked up): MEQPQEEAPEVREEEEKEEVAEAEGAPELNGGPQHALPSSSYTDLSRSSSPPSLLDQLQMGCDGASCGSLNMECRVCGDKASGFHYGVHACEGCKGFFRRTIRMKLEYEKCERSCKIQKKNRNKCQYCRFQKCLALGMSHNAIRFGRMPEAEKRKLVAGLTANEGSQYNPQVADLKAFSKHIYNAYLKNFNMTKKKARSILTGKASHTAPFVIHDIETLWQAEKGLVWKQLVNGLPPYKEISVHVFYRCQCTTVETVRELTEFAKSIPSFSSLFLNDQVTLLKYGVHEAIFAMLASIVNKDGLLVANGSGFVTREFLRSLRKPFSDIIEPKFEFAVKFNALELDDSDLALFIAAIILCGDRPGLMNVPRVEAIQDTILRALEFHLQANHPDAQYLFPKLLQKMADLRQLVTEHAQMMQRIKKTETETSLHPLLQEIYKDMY
Chain of Vitamin D3 receptor (Homo sapiens) (P11473 whole entry, looked up): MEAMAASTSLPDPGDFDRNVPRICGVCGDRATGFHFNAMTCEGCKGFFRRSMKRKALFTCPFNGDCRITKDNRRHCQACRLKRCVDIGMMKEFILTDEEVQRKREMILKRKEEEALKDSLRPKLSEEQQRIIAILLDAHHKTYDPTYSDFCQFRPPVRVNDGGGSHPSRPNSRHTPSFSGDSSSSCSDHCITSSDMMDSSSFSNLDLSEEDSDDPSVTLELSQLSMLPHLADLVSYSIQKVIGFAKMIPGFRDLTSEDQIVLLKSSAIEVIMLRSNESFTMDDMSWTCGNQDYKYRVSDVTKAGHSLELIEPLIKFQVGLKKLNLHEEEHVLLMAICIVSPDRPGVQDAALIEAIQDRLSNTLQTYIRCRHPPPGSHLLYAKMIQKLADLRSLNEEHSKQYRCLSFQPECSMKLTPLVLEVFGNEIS
Chain of Bile acid receptor (Homo sapiens) (Q96RI1 whole entry, looked up): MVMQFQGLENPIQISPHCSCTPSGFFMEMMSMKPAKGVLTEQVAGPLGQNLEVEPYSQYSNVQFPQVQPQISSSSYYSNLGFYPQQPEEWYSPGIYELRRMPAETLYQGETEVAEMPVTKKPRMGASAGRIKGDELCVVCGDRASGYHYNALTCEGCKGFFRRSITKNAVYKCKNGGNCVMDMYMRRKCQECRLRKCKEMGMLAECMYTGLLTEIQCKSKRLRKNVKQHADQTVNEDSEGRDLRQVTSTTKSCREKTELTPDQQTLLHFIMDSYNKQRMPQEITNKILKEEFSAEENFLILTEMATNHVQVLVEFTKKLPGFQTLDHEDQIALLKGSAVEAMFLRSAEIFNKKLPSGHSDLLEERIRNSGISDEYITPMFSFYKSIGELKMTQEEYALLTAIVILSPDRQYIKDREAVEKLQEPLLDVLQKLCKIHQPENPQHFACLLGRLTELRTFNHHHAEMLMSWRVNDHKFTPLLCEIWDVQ

Compound	Potency [1]	Potency [2]	outcome [3]	Potency [4]	Potency [5]	Potency [6]	Potency [7]	outcome [8]	Potency [9]	Potency [10]	outcome [11]	Potency [12]	outcome [13]	Potency [14]	outcome [15]	outcome [16]	outcome [17]	Potency [18]	outcome [19]	outcome [20]
CCNCCO	inactive	inactive	inactive	inactive	inactive	inactive	inactive	inactive	inactive	inactive	inactive	inactive	inactive	inactive	inactive	inactive	inactive			
Cc1ncc(CO)c(CN)c1O	inactive	inactive	inactive	inactive	inactive			inactive	inactive	inactive		inactive		inactive		inactive	inactive	inactive	inactive	
CCOc1ccc(OCC)c(Cl)c1	inactive	inactive	inactive	inactive		inactive	inactive	inactive		inactive	inactive	inactive	inactive		inactive	inactive		inactive		
CC(=O)Oc1cc(C(C)C)c(OCCN(C)C)cc1C	inactive	inactive	inactive	inactive	inactive	inactive	inactive	inactive	inactive			inactive		inactive		inactive				inactive
C=CCCCCCCCCO	inactive	inactive	inactive	inactive	inactive	inactive	inactive	inactive	inactive	inactive		inactive		inactive		inactive				
Cc1ccc(C(C)C)cc1O	inactive	inactive	inactive	inactive	inactive	inactive		inactive	inactive	inactive		inactive		inactive		inactive	inactive			
CC(=O)OC(C)OC(C)=O	inactive	inactive	inactive	inactive	inactive	inactive	inactive	inactive	inactive	inactive	inactive	inactive	inactive	inactive	inactive	inactive	inactive		inactive	inactive
CCCCN1C[C@H](O)[C@@H](O)[C@H](O)[C@H]1CO	inactive	inactive	inactive	inactive	inactive	inactive	inactive	inactive	inactive	inactive	inactive	inactive				inactive	inactive		inactive	inactive
FC(F)(F)C(F)(F)C(F)(F)C(F)(F)C(F)(F)C(F)(F)C(F)(F)C(F)(F)Br	inactive	inactive	inactive	inactive	inactive	inactive		inactive	inactive	inactive		inactive	inactive	inactive	inactive	inactive	inactive		inactive	inactive
CC(C)CCCCCCc1ccc(OCCOCCO)cc1	inactive	inactive	inactive	inactive	inactive	inactive	inactive	inactive	inactive			inactive		inactive		inactive	inactive			
C[C@@H]1CN(c2c(F)c(F)c3c(=O)c(C(=O)O)cn(C4CC4)c3c2F)C[C@H](C)N1	inactive	inactive	inactive	inactive	inactive			inactive	inactive		inactive	inactive			inactive	inactive	inactive	inactive	inactive	inactive
C=Cc1ccccc1	inactive	inactive	inactive	inactive	inactive	inactive	inactive	inactive	inactive	inactive	inactive	inactive		inactive		inactive	inactive		inactive	inactive
CCCCOc1cc(C(=O)NCCN(CC)CC)c2ccccc2n1	inactive	inactive	inactive	inactive			inactive	inactive	inactive					inactive		inactive		inactive		
CCN(CC)C(=O)N(CC)CC	inactive	inactive	inactive	inactive				inactive	inactive		inactive	inactive	inactive		inactive	inactive	inactive	inactive	inactive	inactive
COC(=O)C(C)O (configuration not stated)	inactive	inactive	inactive	inactive		inactive	inactive	inactive	inactive	inactive	inactive	inactive	inactive	inactive	inactive	inactive	inactive	inactive	inactive	
CC(=O)N(CC(O)CN(C(C)=O)c1c(I)c(C(=O)NCC(O)CO)c(I)c(C(=O)NCC(O)CO)c1I)c1c(I)c(C(=O)NCC(O)CO)c(I)c(C(=O)NCC(O)CO)c1I (configuration not stated)	inactive	inactive	inactive	inactive		inactive	inactive	inactive	inactive	inactive	inactive	inactive	inactive		inactive	inactive	inactive	inactive	inactive	inactive
CCCCCCC	inactive	inactive	inactive	inactive	inactive	inactive	inactive	inactive		inactive		inactive	inactive	inactive	inactive	inactive				
CCc1cc(Cl)c(OC)c(C(=O)NC[C@@H]2CCCN2CC)c1O	inactive	inactive	inactive	inactive	inactive	inactive	inactive	inactive	inactive		inactive	inactive					inactive		inactive	inactive
CN(C)Cc1ccccc1	inactive	inactive	inactive	inactive	inactive	inactive	inactive	inactive	inactive	inactive		inactive		inactive		inactive	inactive		inactive	inactive
CC(C)CC(=O)OCc1ccccc1	inactive	inactive	inactive	inactive	inactive	inactive	inactive	inactive	inactive	inactive	inactive	inactive		inactive		inactive			inactive	inactive
CCCc1c2oc(C(=O)O)cc(=O)c2cc2c(=O)cc(C(=O)O)n(CC)c12	inactive	inactive	inactive	inactive	inactive	inactive		inactive	inactive	inactive		inactive	inactive	inactive	inactive	inactive	inactive		inactive	inactive
CCOC(=O)CS	inactive	inactive	inactive	inactive	inactive	inactive	inactive	inactive	inactive		inactive	inactive	inactive	inactive	inactive	inactive	inactive		inactive	inactive
O=C1CCCCC1C1CCCCC1 (configuration not stated)	inactive	inactive	inactive	inactive	inactive	inactive	inactive	inactive	inactive	inactive		inactive		inactive		inactive	inactive		inactive	inactive
NCCC(O)(P(=O)(O)O)P(=O)(O)O	inactive	inactive	inactive	inactive	inactive	inactive		inactive	inactive		inactive	inactive	inactive		inactive	inactive			inactive	
COc1ccccc1N1CCN(CCCNc2cc(=O)n(C)c(=O)n2C)CC1	inactive	inactive	inactive	inactive	inactive		inactive	inactive	inactive	inactive	inactive	inactive				inactive	inactive		inactive	inactive
CC1(O)CSC(C)(O)CS1 (configuration not stated)	inactive	inactive	inactive		inactive		inactive	inactive	inactive			inactive		inactive	inactive	inactive		inactive		
CCOC(=O)[C@H](CCc1ccccc1)N[C@@H](C)C(=O)N1Cc2cc(OC)c(OC)cc2C[C@H]1C(=O)O	inactive	9.44 µM (active)	inactive		inactive			inactive	inactive	inactive	inactive	inactive		inactive		inactive	inactive	inactive	inactive	inactive
CC(C)(C)C1CCCCC1=O (configuration not stated)	inactive	inactive	inactive		inactive	inactive	inactive	inactive	inactive	inactive	inactive	inactive				inactive			inactive	
